# Among all 310,000 compounds or so, about 2,200 (0.71%) showed an effect of 50% or more. Effects have a minus sign here. The sample holds strong results, similar compounds and a random draw of the others, so the mix is not that of the screen.
# Biological target: human ether-à-go-go-related gene (hERG) potassium channel (human, UniProt Q12809)
# Assay: primary screen, population patch clamp on CHO cells stably expressing hERG; higher = less effect of the substance
# Sequence of human ether-à-go-go-related gene (hERG) potassium channel (Q12809 whole entry, looked up): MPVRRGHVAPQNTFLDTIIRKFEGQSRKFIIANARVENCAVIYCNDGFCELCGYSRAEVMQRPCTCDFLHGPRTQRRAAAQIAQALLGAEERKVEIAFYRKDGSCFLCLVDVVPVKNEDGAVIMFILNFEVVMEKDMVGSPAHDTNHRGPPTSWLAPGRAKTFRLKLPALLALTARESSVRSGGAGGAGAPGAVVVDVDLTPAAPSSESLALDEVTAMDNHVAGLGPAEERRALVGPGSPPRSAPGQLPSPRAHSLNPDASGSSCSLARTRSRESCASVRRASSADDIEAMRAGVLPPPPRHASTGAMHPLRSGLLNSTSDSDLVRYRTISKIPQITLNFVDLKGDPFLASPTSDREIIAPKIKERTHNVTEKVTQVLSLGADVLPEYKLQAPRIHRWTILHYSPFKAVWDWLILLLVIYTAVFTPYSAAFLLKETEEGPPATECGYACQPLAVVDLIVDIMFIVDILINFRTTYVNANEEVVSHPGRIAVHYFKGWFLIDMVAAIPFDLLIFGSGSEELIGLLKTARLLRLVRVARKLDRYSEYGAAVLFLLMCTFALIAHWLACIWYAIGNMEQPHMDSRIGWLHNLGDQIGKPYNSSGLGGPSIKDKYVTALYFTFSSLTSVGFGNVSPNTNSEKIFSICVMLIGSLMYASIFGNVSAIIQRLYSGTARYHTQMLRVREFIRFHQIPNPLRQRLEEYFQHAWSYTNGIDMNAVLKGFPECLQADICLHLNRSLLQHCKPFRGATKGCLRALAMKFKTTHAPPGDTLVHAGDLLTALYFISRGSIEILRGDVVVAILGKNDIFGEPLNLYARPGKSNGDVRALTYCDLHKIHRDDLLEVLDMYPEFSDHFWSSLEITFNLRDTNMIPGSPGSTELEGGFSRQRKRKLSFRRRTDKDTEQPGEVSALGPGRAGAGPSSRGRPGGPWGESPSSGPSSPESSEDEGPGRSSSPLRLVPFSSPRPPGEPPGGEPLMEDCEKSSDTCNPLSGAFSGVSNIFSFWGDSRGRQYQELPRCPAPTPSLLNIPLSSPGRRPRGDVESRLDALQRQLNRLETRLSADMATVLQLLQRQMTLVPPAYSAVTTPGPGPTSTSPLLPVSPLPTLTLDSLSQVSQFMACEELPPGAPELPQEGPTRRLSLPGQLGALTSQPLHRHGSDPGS
row,SMILES,"hERG current change (%, negative = inhibition) at 1uM"
1,COCCNC(=O)c1cc2c(=O)n3cccc(C)c3nc2n(Cc2ccncc2)c1=N,-31.5%
2,Cl.Clc1ccc(CN2C3=NCCN3c3ccccc32)cc1,-40.4%
3,COc1cc(/C=C(\C#N)C(=O)Nc2ccccc2F)ccc1OCCN1CCOCC1,-25.6%
4,CCOC(=O)n1c(=O)n(Cc2ccccc2Cl)c2ccccc21,10.3%
5,COc1cc(NS(=O)(=O)c2ccc(NC(=O)/C=C/C(=O)O)cc2)nc(OC)n1,5.24%
6,Cc1cccn2c(=O)c3cc(C(=O)NCC4CCCO4)c(=N)n(CC4CCCO4)c3nc12 (stereo not drawn),-84.8%
7,COCCOc1ccc(C(F)(F)F)cc1NC(=O)c1ccc(C(F)(F)F)cc1,4.7%
8,O=C(C1CCCN1S(=O)(=O)c1cccc2nsnc12)N1CCN(c2ccccc2)CC1 (stereo not drawn),-1.72%
9,CCCCNc1nc2ccccc2n1CC(=O)N1CCc2ccccc2C1,-6.59%
10,C/C(Cn1nc([N+](=O)[O-])cc1C)=N\NC(=O)COc1ccccc1[N+](=O)[O-],7.38%
11,C[n+]1c2n(c3ccccc31)N=C(c1ccc(-c3ccccc3)cc1)CS2.[Br-],-39%
12,N#Cc1nc(COc2cccc(Cl)c2)oc1NCc1ccncc1,-53.8%
13,CSC1=NP(=S)(SC)N2CCCC2=C1C#N (stereo not drawn),6.13%
14,CCCn1c(C)cc(/C=C(\C#N)C(=O)OCC(=O)N(C)c2c(N)n(Cc3ccccc3)c(=O)[nH]c2=O)c1C,11%
15,COc1cccc(OCC(O)CN2CCC(Cc3ccccc3)CC2)c1.Cl (stereo not drawn),-55.6%
16,COc1ccc(-c2csc(/C=C/c3ccc4c(c3)OCO4)n2)cc1OC,2.68%
17,CC(C)Oc1ccc(C(=O)NC2CCN(Cc3ccccc3)CC2)cc1,-21%
18,O=C(CN1CCN(C(=O)c2c(F)cccc2F)CC1)Nc1ccccc1C(F)(F)F,3.09%
19,CC(Oc1ccc2ccc(=O)oc2c1)C(=O)NC1CCN(Cc2ccccc2)CC1 (stereo not drawn),-38.3%
20,CCN(CC(=O)NCc1ccc(F)cc1)C(=O)CN1CCN(c2ccc(OC)cc2)CC1.O=C(O)C(=O)O,-21.1%
21,Cc1cccn2c(=O)c3cc(C(=O)NC4CCCC4)c(=N)n(CCCN4CCOCC4)c3nc12,-77.5%

row,SMILES,"hERG current change (%, negative = inhibition) at 1uM"
1,Cc1ccc(CCNC(=O)C2CCCN(S(=O)(=O)N3CC(C)CC(C)C3)C2)cc1 (stereo not drawn),16.3%
2,O=C(NCc1ccccc1)/C(=C\c1ccccc1)NC(=O)c1ccco1,11.9%
3,CC(C)(C)c1ccc(C(=O)NN2C(=O)CSC2=S)cc1,12.1%
4,COc1ccc(N2CCN(CCCNC(=O)c3ccc(CS(=O)(=O)c4ccc(Cl)cc4)o3)CC2)cc1,-71.2%
5,COc1ccc(N2CCN(c3cc(C)nc4ccc(OC)cc34)CC2)cc1,-31%
6,CCN1CCS/C1=C/C=C/C1=[N+](CC)CCS1.[I-],3.64%
7,CCCC/C(O)=C/c1nc2ccccc2[nH]c1=O,1.79%
8,O=[N+]([O-])c1cc(NS(=O)(=O)c2ccc(Cl)nc2)ccc1Cl,-0.66%
9,Cc1onc(-c2ccccc2)c1-c1ccnn1C(=O)NC(C)C,6.54%
10,COc1ccc2c(c1)c(=O)c(C(=O)c1ccccc1)cn2Cc1ccccc1,-21.1%
11,Cc1[nH]nc2c1C(C(C)c1ccccc1)C(C#N)=C(N)O2 (stereo not drawn),7.79%
12,CCOc1ccc(N2CC(C(=O)N3CCc4ccccc43)CC2=O)cc1 (stereo not drawn),-8.82%
13,O=C(c1ccc2c(c1)OCCO2)C1CCN(C(=O)c2ccc(F)cc2)CC1,4.28%
14,CNC(=O)c1cc2c(=O)n3cc(C)ccc3nc2n(C(C)C)c1=N,-81.9%
15,COc1cccc(/C=N/NC(=O)NC23CC4CC(CC(C4)C2)C3)c1O,6.53%
16,Cl.OC(CN1C2=NCCN2c2ccccc21)c1ccccc1 (stereo not drawn),-5.32%
17,O=C(NCCN1CCN(S(=O)(=O)c2ccccc2)CC1)C(=O)Nc1ccc(F)cc1,8.68%
18,O=[N+]([O-])c1ccc(CN2CCCCCC2)cc1,-0.361%
19,Cc1cc(OCC(=O)NCCCn2ccnc2)c2c(C)cc(=O)oc2c1,14.7%
20,CCOc1ccc(-n2c(SCc3ccc(C#N)cc3)nnc2-c2cccnc2)cc1,-65.1%
21,CCCOc1ccc(N2CC(C(=O)Nc3ccccc3C(=O)NC)CC2=O)cc1 (stereo not drawn),-56.5%
